Results taken from PubChem BioAssay (EPA / NIEHS).
The source made the active and inactive calls. Rule for the calls: active = hit-call score of the fitted dose curve at least 0.9, where 1 is the maximum; inactive = score below 0.9.

Tests used:
[1] = CEETOX_H295R_DOC: CeeTox H295R High-throughput Steroidogenesis Assay for DOC (AID 2283439); conditions: actives raise or lower the signal
Outline: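 11-Deoxycorticosterone quantified in medium by MTBE extraction and HPLC-MS/MS after 48 h chemical exposure (0.1% DMSO) of forskolin-primed (10 uM, 48 h) H295R cells. Same-well MTT viability; data fitted bidirectionally against DMSO.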

[2] = CEETOX_H295R_ESTRADIOL: CeeTox H295R High-throughput Steroidogenesis Assay for Estradiol (AID 2283440); conditions: actives raise or lower the signal;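 note: estradiol secreted into medium quantified by LC-MS/MS after dansyl derivatisation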
Outline: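 Readout is estradiol in conditioned medium, quantified by reverse-phase HPLC-MS/MS against a 7-point standard curve. Cells: H295R, forskolin-stimulated, then dosed 48 h in 0.1% DMSO; activity fitted in both directions relative to DMSO.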

[3] = CEETOX_H295R_ESTRONE: CeeTox H295R High-throughput Steroidogenesis Assay for Estrone (AID 2283441); conditions: actives raise or lower the signal;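 for AC50: human adrenal H295R cells prestimulated with forskolin for two days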
Outline: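 Estrone secreted into medium quantified by LC-MS/MS after dansyl chloride derivatization, following 48 h chemical exposure (0.1% DMSO final) of forskolin-prestimulated (10 uM, 48 h) H295R cells; gain or loss fitted against DMSO; MTT viability in same wells.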

[4] = CEETOX_H295R_PROG: CeeTox H295R High-throughput Steroidogenesis Assay for Progesterone (PROG) (AID 2283442); conditions: actives raise or lower the signal;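 for AC50: human H295R adrenal cells primed with 10 µM forskolin before dosing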
Outline: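 Measured analyte is progesterone secreted by H295R cells at 48 h of chemical treatment, following 10 uM forskolin priming. Quantitation used HPLC-MS/MS against a 7-point standard curve; cytotoxicity was checked by MTT absorbance.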

[5] = read-out: Tumor necrosis factor receptor superfamily member 6 (Homo sapiens) (UniProt P25445); experiment: LTEA_HepaRG_FAS: Life Technologies and Expression Analysis (LTEA) Assay for Fas cell surface death receptor (FAS) using HepaRG (AID 2283447); conditions: mRNA level, 48 h; actives raise or lower the signal
Outline: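 Differentiated human HepaRG cells, pre-cultured 48 h, were exposed in duplicate for 48 h to 8-point half-log concentrations (top 100 uM, 0.5% DMSO) in serum-free induction medium; FAS mRNA measured by qRT-PCR, normalized to ACTB/GAPDH/POLR2A, bidirectional fit versus DMSO.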

[6] = read-out: Fatty acid synthase (Homo sapiens) (UniProt P49327); experiment: LTEA_HepaRG_FASN: Life Technologies and Expression Analysis (LTEA) Assay for Fatty Acid Synthase (FASN) using HepaRG (AID 2283448); conditions: mRNA level, 48 h; actives raise or lower the signal
Outline: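 FASN transcript measured by TaqMan qRT-PCR, normalised to three housekeeping genes, after 48 h chemical exposure of HepaRG cells. Eight-point half-log series from 100 uM in 0.5% DMSO, duplicates; gain or loss fitted against vehicle.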

[7] = read-out: Cyclin D2 (CCND2), CCND2 (gene 894); experiment: LTEA_HepaRG_CCND2: Life Technologies and Expression Analysis (LTEA) Assay for Cyclin D2 (CCND2) using HepaRG (AID 2283449); conditions: mRNA level, 48 h; actives raise or lower the signal;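 note: CCND2 transcript measured by TaqMan qRT-PCR and normalised to three housekeeping genes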
Outline: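 In this HepaRG study, an eight-point concentration series (max 100 uM, 0.5% DMSO) is applied for 48 h. CCND2 mRNA change is derived by qRT-PCR normalised to ACTB, GAPDH and POLR2A.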

[8] = read-out: Cyclin Dependent Kinase Inhibitor 1A (CDKN1A), CDKN1A (gene 1026); experiment: LTEA_HepaRG_CDKN1A: Life Technologies and Expression Analysis (LTEA) Assay for Cyclin Dependent Kinase Inhibitor 1A (CDKN1A) using HepaRG (AID 2283450); conditions: mRNA level, 48 h; actives raise or lower the signal
Outline: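 Gain or loss of CDKN1A transcript is scored by bidirectional fitting against 0.5% DMSO vehicle. Human HepaRG cultures receive chemicals for 48 h across an 8-point series peaking at 100 uM; expression comes from qRT-PCR.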

[9] = read-out: Cyclin D1 (CCND1), CCND1 (gene 595); experiment: LTEA_HepaRG_CCND1: Life Technologies and Expression Analysis (LTEA) Assay for Cyclin D1 (CCND1) using HepaRG (AID 2283451); conditions: mRNA level, 48 h; actives raise or lower the signal
Outline: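 Expression change is measured by qRT-PCR in HepaRG cells after 48 h treatment across eight concentrations topping at 100 uM, with duplicate wells and DMSO (0.5%) serving as baseline for bidirectional fitting.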

[10] = read-out: catalase (CAT), CAT (gene 847); experiment: LTEA_HepaRG_CAT: Life Technologies and Expression Analysis (LTEA) Assay for catalase (CAT) using HepaRG (AID 2283452); conditions: mRNA level, 48 h; actives raise or lower the signal
Outline: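 Differentiated HepaRG cells in serum-free induction medium were dosed 48 h in duplicate, eight half-log concentrations from 100 uM in 0.5% DMSO. Transcript measured by TaqMan qRT-PCR, normalised to ACTB/GAPDH/POLR2A, fitted bidirectionally against DMSO.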

[11] = read-out: flavin-containing dimethylaniline monooxygenases 3 (FMO3), FMO3 (gene 2328); experiment: LTEA_HepaRG_FMO3: Life Technologies and Expression Analysis (LTEA) Assay for flavin-containing dimethylaniline monooxygenases 3 (FMO3) using HepaRG (AID 2283453); conditions: mRNA level, 48 h; actives raise or lower the signal;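 for AC50: FMO3 transcript by TaqMan qRT-PCR normalized to ACTB GAPDH and POLR2A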
Outline: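 FMO3 transcript quantified by TaqMan qRT-PCR against three housekeeping genes after 48 h chemical exposure of HepaRG cells. Eight-point half-log series, top 100 uM, 0.5% DMSO vehicle; phenobarbital 1mM induction control; up- or down-regulation fitted.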

[12] = read-out: Cytochrome P450 (CYP1A1), CYP1A1 (gene 1543); experiment: LTEA_HepaRG_CYP1A1: Life Technologies and Expression Analysis (LTEA) Assay for Cytochrome P450 (CYP1A1) using HepaRG (AID 2283454); conditions: mRNA level, 48 h; actives raise or lower the signal
Outline: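 Using HepaRG cultures with 0.5% DMSO as vehicle, eight-concentration exposures (max 100 uM) lasted 48 h. Transcript levels were measured by TaqMan qRT-PCR and normalized to ACTB, GAPDH and POLR2A.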

[13] = read-out: CFLAR gene, CFLAR (gene 8837); experiment: LTEA_HepaRG_CFLAR: Life Technologies and Expression Analysis (LTEA) Assay for CFLAR gene using HepaRG (AID 2283455); conditions: mRNA level, 48 h; actives raise or lower the signal
Outline: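 Gain- or loss-of-signal changes in CFLAR transcript were fitted bidirectionally relative to 0.5% DMSO. Cells (HepaRG, duplicate wells) were dosed for 48 h across eight half-log concentrations topping at 100 uM; quantitation by TaqMan qRT-PCR.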

[14] = read-out: Forkhead box O1 (FOXO1), FOXO1 (gene 2308); experiment: LTEA_HepaRG_FOXO1: Life Technologies and Expression Analysis (LTEA) Assay for Forkhead box O1 (FOXO1) using HepaRG (AID 2283456); conditions: mRNA level, 48 h; actives raise or lower the signal
Outline: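 Using one lot of HepaRG hepatic cells kept in 0.5% DMSO, the team applied test chemicals in duplicate, half-log dilutions from 100 uM, for 48 h. Expression, normalised to ACTB/GAPDH/POLR2A, was compared with vehicle in either direction.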

[15] = CEETOX_H295R_TESTO: CeeTox H295R High-throughput Steroidogenesis Assay for Testosterone (TESTO) (AID 2283457); conditions: actives raise or lower the signal
Outline: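 Steroidogenesis in H295R cells following OECD 456 with minor changes; 48 h exposure. Medium testosterone by HPLC-MS/MS, DMSO as baseline, with MTT viability run in parallel.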

[16] = read-out: growth arrest and DNA damage 45 (GADD45A), GADD45A (gene 1647); experiment: LTEA_HepaRG_GADD45A: Life Technologies and Expression Analysis (LTEA) Assay for growth arrest and DNA damage 45 (GADD45A) using HepaRG (AID 2283458); conditions: mRNA level, 48 h; actives raise or lower the signal
Outline: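 GADD45A expression was measured by TaqMan qRT-PCR against three housekeeping genes (ACTB, GAPDH, POLR2A) after 48 h treatment of HepaRG cells. Eight-point half-log series up to 100 uM in 0.5% DMSO, run in duplicate.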

[17] = read-out: Forkhead box O3 (FOXO3), FOXO3 (gene 2309); experiment: LTEA_HepaRG_FOXO3: Life Technologies and Expression Analysis (LTEA) Assay for Forkhead box O3 (FOXO3) using HepaRG (AID 2283459); conditions: mRNA level, 48 h; actives raise or lower the signal
Outline: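 Gene-expression endpoint: FOXO3 transcript level by qRT-PCR in HepaRG cultures treated 48 h with chemicals up to 100 uM (half-log, 0.5% DMSO vehicle).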

[18] = read-out: ABC Transporter (ABCB1), ABCB1 (gene 5243); experiment: LTEA_HepaRG_ABCB1: Life Technologies and Expression Analysis (LTEA) Assay for ABC Transporter (ABCB1) using HepaRG (AID 2283460); conditions: mRNA level, 48 h; actives raise or lower the signal
Outline: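 Human liver HepaRG line treated 48 h with up to 100 uM compound (eight half-log points, 0.5% DMSO); ABCB1 mRNA change fitted bidirectionally against DMSO controls.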

[19] = read-out: growth arrest and DNA damage 45 (GADD45B), GADD45B (gene 4616); experiment: LTEA_HepaRG_GADD45B: Life Technologies and Expression Analysis (LTEA) Assay for growth arrest and DNA damage 45 (GADD45B) using HepaRG (AID 2283461); conditions: mRNA level, 48 h; actives raise or lower the signal
Outline: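 Human HepaRG monolayers receive chemicals for 48 h at eight half-log concentrations, highest 100 uM, in 0.5% DMSO. Expression is measured by TaqMan qRT-PCR and normalized to ACTB, GAPDH and POLR2A.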

[20] = read-out: ABC Transporter (ABCC3), ABCC3 (gene 8714); experiment: LTEA_HepaRG_ABCC3: Life Technologies and Expression Analysis (LTEA) Assay for ABC Transporter (ABCC3) using HepaRG (AID 2283462); conditions: mRNA level, 48 h; actives raise or lower the signal
Outline: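 Transcriptional change of ABCC3 in HepaRG after 48 h treatment, determined by qRT-PCR normalized to endogenous controls. Concentrations spanned eight half-log steps to 100 uM in 0.5% DMSO.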

Measured: AC50

Sequence of Fatty acid synthase (Homo sapiens) (P49327 whole entry, looked up): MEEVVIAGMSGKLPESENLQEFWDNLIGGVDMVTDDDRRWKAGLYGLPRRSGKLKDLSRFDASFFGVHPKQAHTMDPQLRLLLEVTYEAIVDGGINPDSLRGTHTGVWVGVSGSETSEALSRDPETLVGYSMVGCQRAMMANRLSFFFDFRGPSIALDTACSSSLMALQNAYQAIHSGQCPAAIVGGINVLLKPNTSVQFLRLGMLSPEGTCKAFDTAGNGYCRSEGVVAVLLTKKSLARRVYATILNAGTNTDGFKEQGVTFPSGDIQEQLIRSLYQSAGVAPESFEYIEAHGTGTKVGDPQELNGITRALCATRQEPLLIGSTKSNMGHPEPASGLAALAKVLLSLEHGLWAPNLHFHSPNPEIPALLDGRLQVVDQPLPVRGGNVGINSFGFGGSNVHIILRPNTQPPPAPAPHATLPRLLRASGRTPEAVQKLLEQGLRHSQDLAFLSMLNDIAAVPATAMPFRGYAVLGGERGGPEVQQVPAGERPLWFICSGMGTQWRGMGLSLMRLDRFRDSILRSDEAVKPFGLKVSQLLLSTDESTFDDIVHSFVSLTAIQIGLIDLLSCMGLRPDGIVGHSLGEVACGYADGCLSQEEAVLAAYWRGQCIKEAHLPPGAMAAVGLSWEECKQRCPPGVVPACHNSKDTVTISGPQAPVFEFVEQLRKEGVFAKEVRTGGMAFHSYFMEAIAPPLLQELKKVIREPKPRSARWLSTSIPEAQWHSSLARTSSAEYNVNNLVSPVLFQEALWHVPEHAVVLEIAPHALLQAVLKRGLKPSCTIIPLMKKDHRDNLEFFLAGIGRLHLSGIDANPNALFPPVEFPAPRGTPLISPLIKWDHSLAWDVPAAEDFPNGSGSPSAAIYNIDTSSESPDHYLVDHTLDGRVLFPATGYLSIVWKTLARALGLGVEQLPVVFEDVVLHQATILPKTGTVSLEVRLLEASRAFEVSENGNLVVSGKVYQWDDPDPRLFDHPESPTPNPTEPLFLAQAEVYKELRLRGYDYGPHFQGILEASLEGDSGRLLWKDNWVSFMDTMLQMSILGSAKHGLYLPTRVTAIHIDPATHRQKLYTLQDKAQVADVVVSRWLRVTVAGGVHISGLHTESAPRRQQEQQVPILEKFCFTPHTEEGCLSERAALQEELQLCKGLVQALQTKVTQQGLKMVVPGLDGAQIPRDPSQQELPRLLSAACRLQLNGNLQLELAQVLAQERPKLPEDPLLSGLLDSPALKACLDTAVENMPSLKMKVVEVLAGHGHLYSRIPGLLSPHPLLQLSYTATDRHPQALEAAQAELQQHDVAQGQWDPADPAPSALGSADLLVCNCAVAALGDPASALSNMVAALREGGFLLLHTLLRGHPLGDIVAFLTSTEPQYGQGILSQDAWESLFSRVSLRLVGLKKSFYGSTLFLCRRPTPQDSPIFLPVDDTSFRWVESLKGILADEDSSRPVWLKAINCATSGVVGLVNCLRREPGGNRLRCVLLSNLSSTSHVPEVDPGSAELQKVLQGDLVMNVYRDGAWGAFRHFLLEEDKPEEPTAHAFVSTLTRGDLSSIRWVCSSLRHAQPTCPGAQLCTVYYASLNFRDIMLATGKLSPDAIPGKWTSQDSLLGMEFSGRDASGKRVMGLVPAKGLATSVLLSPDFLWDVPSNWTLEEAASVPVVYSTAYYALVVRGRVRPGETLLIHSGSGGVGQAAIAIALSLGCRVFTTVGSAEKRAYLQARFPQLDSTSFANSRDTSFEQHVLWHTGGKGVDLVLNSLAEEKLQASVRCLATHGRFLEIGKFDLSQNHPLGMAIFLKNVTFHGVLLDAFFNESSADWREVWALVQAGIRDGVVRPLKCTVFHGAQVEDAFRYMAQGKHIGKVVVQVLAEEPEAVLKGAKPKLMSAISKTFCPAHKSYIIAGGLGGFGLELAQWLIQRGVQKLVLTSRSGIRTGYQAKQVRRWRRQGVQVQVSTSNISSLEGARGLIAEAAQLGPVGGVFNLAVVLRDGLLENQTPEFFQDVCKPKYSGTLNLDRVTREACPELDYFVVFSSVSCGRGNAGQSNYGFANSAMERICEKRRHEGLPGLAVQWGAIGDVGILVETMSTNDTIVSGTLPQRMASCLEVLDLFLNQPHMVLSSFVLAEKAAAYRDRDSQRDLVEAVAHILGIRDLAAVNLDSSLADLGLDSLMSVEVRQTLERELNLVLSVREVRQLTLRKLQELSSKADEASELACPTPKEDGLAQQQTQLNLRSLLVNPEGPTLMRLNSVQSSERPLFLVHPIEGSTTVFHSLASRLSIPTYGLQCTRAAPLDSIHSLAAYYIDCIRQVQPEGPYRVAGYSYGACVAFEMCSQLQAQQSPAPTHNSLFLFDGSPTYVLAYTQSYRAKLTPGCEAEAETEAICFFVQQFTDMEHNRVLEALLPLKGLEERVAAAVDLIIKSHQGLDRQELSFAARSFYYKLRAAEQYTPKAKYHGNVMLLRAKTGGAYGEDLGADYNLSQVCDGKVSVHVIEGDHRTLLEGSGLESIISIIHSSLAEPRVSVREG

CCN(CC)C(=S)SSC(=S)N(CC)CC
active: [12] 51 µM
not listed: [20]
inactive: all other assays above

CCOc1ccc2[nH]cc(C(=O)NCc3ccccc3)c(=O)c2n1
active: [11] 79.6 µM
not listed: [1] | [6] | [12] | [15]
inactive: all other assays above

CCCOc1ccc(S(=O)(=O)N2CCN(CC)CC2)cc1-c1nc2c(CC)n(Cc3ccccn3)nc2c(=O)[nH]1
active: [12] 59.8 µM | [18] 2.87 µM
not listed: [6] | [15]
inactive: all other assays above

O=C(O)c1ccc2c(c1)nc(C(=O)NC1CCN(C3CC3)CC1)n2Cc1cc(-c2ccc(Cl)s2)on1
not listed: [1] | [2] | [3] | [4] | [12] | [15]
inactive: all other assays above

CCn1nc(C)c2c1C(=O)NCC(c1ccc(O)cc1)=N2
active: [1] 50 µM | [2] 0.18 µM | [3] 0.185 µM | [4] 1.91 µM | [6] 17.1 µM
not listed: [12] | [15]
inactive: all other assays above

Cn1cc[nH]c1=S
not listed: [1] | [2] | [3] | [4] | [12] | [15]
inactive: all other assays above
